Screens deposited in PubChem by National Center for Advancing Translational Sciences (NCATS).
Only some compounds are listed: those with a hit (about 2.4% of all), similar ones and a draw of the others.
Pol eta inh-1: qHTS for Inhibitors of Polymerase Eta. DNA polymerase eta (Homo sapiens), Q9Y253. Potency, µM (highest dose often 114 µM), inactives show at the top dose activity change, negative = inhibition, most hits filed as inhibitors. AID 588591, 2011. 1.2% of 390,000 active. recombinant Pol eta, fluorescent DNA replication assay; note: % is set by controls: 0 for no effect and ±100 for the full control effect
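Pol eta (10 nM) was preincubated with compounds for 15 min at room temperature, after which fluorescent replication substrate (50 nM final) was added to start the reaction. Fluorescence was read kinetically at 0 and 10 min.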
L3MBTL1 inh: qHTS Assay for the Inhibitors of L3MBTL1; AlphaScreen L3MBTL1–H3K9me1 peptide binding; Potency, µM (highest dose often 57.1 µM), without a hit: at the top dose activity, negative = inhibition, actives largely listed as inhibitors; 0.66% of 230,000 active; AID 485360, 2010; note: % is set by controls: 0 for no effect and ±100 for the full control effect; nearly all actives have a fitted effect of over 60% in size
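AlphaScreen proximity signal between nickel-chelate acceptor and streptavidin donor beads (final 10 ug/mL) reports binding of 50 nM L3MBTL1 to 75 nM biotin-H3 K9me1 peptide; complex incubated with compounds 30 min at room temperature; cefsulodin titration as control.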
POLB inh: qHTS Assay for Inhibitors of DNA Polymerase Beta; Pol beta primer extension/strand displacement, fluorescence kinetic; Potency, µM (titrated, usually from 114 µM), for inactives: at the highest dose activity change, negative = inhibition, usual class: inhibitors; 1.3% of 340,000 active; note: % is set by controls: 0 for no effect and ±100 for the full control effect
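Homogeneous kinetic assay of primer extension and strand displacement by 10 nM Pol beta, preincubated 15 min at room temperature with compound before 50 nM substrate (final) was added. Read at 0 and 10 min; four-parameter Hill fit.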
Pol kappa inh-1: qHTS for Inhibitors of Polymerase Kappa. 0.53% of 400,000 active. purified Pol kappa, fluorescent DNA synthesis assay, 10 min. Potency, µM (titrated, usually from 107 µM), for inactives: at the top dose activity, negative = inhibition, actives largely listed as inhibitors. AID 588579, 2011; note: % is set by controls: 0 for no effect and ±100 for the full control effect
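10 nM Pol kappa preincubated 15 min at room temperature with compounds, then reaction started with substrate at 50 nM final. Fluorescence read kinetically at 0 and 10 min; buffer-only wells served as negative control.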
POLI inh: qHTS for Inhibitors of Polymerase Iota | DNA polymerase iota (Homo sapiens), Q9UNA4 | Potency, µM (titrated, usually from 115 µM), for the others: at the top dose activity, negative = inhibition, hits mostly inhibitors | 1% of 390,000 active | Pol iota fluorescent replication assay, 10 min | AID 588590, 2011
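Fluorescent replication assay read twice, at 0 min and 10 min after adding 50 nM (final) substrate. Enzyme (10 nM) and compounds were first incubated 15 min at room temperature; enzyme-free buffer wells were negative controls.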
TbPGK inh: qHTS for inhibitors of Phosphogylcerate Kinase: Hit Validation Screen. AID 686980, 2013. shares compounds with Pol kappa inh-1. Potency, µM (series often up to 57.5 µM), inactives show at the top dose activity change, negative = inhibition, actives largely listed as inhibitors. TbPGK coupled GAPDH assay, Kinase-Glo luminescence. 79% of 500 active; note: % is set by controls: 0 for no effect and ±100 for the full control effect; nearly all actives have a fitted effect of over 65% in size
Target sequence (P07378 whole entry, looked up): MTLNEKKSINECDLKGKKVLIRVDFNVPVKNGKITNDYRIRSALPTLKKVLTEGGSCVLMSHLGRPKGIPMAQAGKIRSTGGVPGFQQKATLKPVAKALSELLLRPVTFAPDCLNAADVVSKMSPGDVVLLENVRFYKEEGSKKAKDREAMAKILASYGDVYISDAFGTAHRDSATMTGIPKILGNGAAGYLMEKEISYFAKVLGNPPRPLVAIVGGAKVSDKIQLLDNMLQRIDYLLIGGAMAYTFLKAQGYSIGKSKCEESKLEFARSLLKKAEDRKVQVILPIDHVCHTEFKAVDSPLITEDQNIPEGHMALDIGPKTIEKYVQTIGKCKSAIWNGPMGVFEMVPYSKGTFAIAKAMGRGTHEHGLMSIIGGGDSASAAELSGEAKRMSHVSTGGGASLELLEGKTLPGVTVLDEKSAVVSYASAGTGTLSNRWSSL
POLI cherry-pick: qHTS for Inhibitors of Polymerase Iota: Confirmatory Assay for Cherry-picked Compounds. shares compounds with Pol kappa inh-1. Pol iota primer extension, TAMRA/BHQ fluorescence. Potency, µM, usual class: inhibitors. 77% of 1,500 active. AID 720496, 2013
Pol kappa inh-2: qHTS for Inhibitors of Polymerase Kappa: Confirmatory Assay for Cherry-picked Compounds; purified Pol-kappa, fluorescent strand-displacement substrate; 76% of 920 active; Potency, µM, actives largely listed as inhibitors; shares compounds with Pol eta inh-1; AID 720501, 2013
Pol eta inh-2: qHTS for Inhibitors of Polymerase Eta: Confirmatory Assay for Cherry-picked Compounds; Potency, µM, most hits filed as inhibitors; Pol eta primer extension, TAMRA/BHQ fluorescence, 10 min; shares compounds with Pol eta inh-1; 64% of 2,600 active
Numbers without * were called inactive; i = inactive; ? = inconclusive; . = no result given; ! = not confirmed by another sample; [ ] = another dose, or the depositor's remark. Calls come from the whole dose curve; as a rule, active = well fitted curve in the direction sought with a large enough effect; inconclusive = small, poorly fitted or top-dose-only effect, or another doubt; inactive = no such curve, though single readings can be large; an effect the other way counts as inactive or inconclusive. Potency is the fitted concentration of half-maximal effect.

SMILES	Pol eta inh-1	L3MBTL1 inh	POLB inh	Pol kappa inh-1	POLI inh	POLI cherry-pick	Pol eta inh-2	others
Cc1ccc(NC(=O)CN2C(=O)N/C(=C/c3cc(C)n(-c4ccc(C(=O)O)cc4)c3C)C2=O)cc1	22µM*	.	50µM*	?	35µM*	42*	27*	Pol kappa inh-2=24*
O=C(COC(=O)COc1ccccc1)NCc1ccco1	-4%	-6%	.	1%	15%	.	.
CC(C)CN1CCc2nc(N3CCN(c4ncccn4)CC3)ncc2C1	-23%	.	-2%	-1%[60.1 µM]	10%	.	.
COCCNC(=O)CSc1nc(-c2cc(OC)c(OC)c(OC)c2)[nH]c1-c1ccc(Cl)cc1	-28%	.	?	-10%	-12%	.	.
COc1cc(/C=N/NC(N)=O)ccc1OCC(=O)Nc1ccc(C)c(C)c1	28µM*	-3%	?	89µM*	32µM*	42*	76*
CC(/C=C/C(=O)NO)=C\[C@@H](C)C(=O)c1ccc(N(C)C)cc1	.	.	.	6%[19.4 µM]	.	.	.
COc1cc(O)c(C(C)=O)c(CC(=O)O)c1	3.2µM*	.	16µM*	13µM*	13µM*	17*	8.5*	TbPGK inh=8.2µM*
O=C1CCCC(O)=C1N=Nc1cccc(C(=O)O)c1	10µM*	8.9µM*	10µM*	50µM*	14µM*	34*	27*
CCC(=O)OCc1cnc(C)c2oc(=O)c(C(=O)Nc3ccccc3C(F)(F)F)cc12	-16%	.	6%	-9%[60.1 µM]	-6%	.	.
c1cnc(N2CCN(c3ncc4c(n3)CCNC4)CC2)nc1	18µM*	.	45µM*	-30%	?	17*	24*	Pol kappa inh-2=3*
CN(Cc1ccco1)c1ncnc2ccc(-c3ccoc3)cc12	-26%	?	.	?	28µM*	17*	38*	Pol kappa inh-2=17*
COc1cc(/C=N/NC(N)=S)ccc1OCC(=O)Nc1ccc(C)c(C)c1	?	.	-1%	5%	?	.	.
O=c1c(OC2OC(CO)C(O)C(O)C2OC2OC(CO)C(O)C(O)C2O)c(-c2ccc(O)cc2)oc2cc(O)cc(O)c12 (configuration not stated)	11µM*	.	22µM*	50µM*	28µM*	?	?
CCC1=C(c2ccc(C)cc2)S(=O)(=O)N=C1N1CCC(C(=O)Nc2ccccc2C(=O)OC)CC1	.	.	3%	0%	14%	.	.
O=C(O)c1ccc(/C=C2\COc3ccccc3C2=O)cc1	?	.	10%	2%	?	.	?
O=c1c(O)c(-c2ccc(O)cc2)oc2cc(O)ccc12	.	.	.	-11%[19.4 µM]	.	.	.
CC/C=C\C/C=C\C/C=C\CCCCCCCC(=O)O	7.9µM*	?	.	28µM*!	13µM*	30*	24*	Pol kappa inh-2=9.5*
COc1cc(/C=C2\CC/C(=C\c3cc(OC)c(O)c(OC)c3)C2=O)cc(OC)c1O	1.8µM*	28µM*	4.5µM*	10µM*	2.8µM*	27*	9.5*
Cc1cccc2sc(NC(=O)C3CCN(S(=O)(=O)c4cc([N+](=O)[O-])ccc4Cl)CC3)nc12	11µM*	?	?	79µM*	25µM*	?	76*
N#Cc1c(-c2cccnc2)c2c([nH]c1=S)CCCC2	-7%	2%	35%	2%	?	.	.
C[C@@H]1CCCCO[C@@H](CN(C)CC2CC2)[C@@H](C)CN([C@H](C)CO)C(=O)c2cc(N(C)C)ccc2O1	-5%	.	.	.	.	.	.
COc1cc(/C=C2\C(=O)NN(c3ccccc3)C2=O)cc([N+](=O)[O-])c1O	13µM*	.	13µM*	?	13µM*	38*	27*
O=[N+]([O-])c1ccc(-c2csc(N/N=C/c3cccnc3)n2)cc1	-2%	-6%	25%	-17%	-23%	.	.
COc1cccc(C(=O)n2nc(-c3ccco3)nc2NCc2cccs2)c1	-20%	.	13%	8%	22%	.	.
CN(C)CCCNc1c2ccccc2nc2ccccc12	22µM*	.	2.2µM*	25µM*	8.9µM*	11*	.	Pol kappa inh-2=9.5*
SMILES	Pol eta inh-1	L3MBTL1 inh	POLB inh	Pol kappa inh-1	POLI inh	POLI cherry-pick	Pol eta inh-2	others
O=C1c2ccccc2-c2onc3ccc(N4CCCC4)c1c23	?	?	79µM*	-21%	35µM*	60*	?	Pol kappa inh-2=?
Cc1ccc(C)c(SCC(=O)OCC(=O)c2ccco2)c1	35µM*	?	22µM*	?	20µM*	?	?
O=C(O)c1ccc(CSc2nc3ccc(NC(=O)c4ccccc4C(=O)O)cc3s2)cc1	25µM*	-6%	1%	-12%	?	?	?	Pol kappa inh-2=84*
O=C(Nc1ccc(S(=O)(=O)Nc2nccs2)cc1)c1cccc(F)c1	-6%	.	-7%	0%	14%	.	.
CCOC(=O)CC(NS(=O)(=O)c1ccc2[nH]cc(C(=O)O)c(=O)c2c1)c1ccc(OCC)c(OC)c1 (configuration not stated)	4µM*	.	3.5µM*	50µM*	20µM*	34*	27*
O=C(NC1CCCCC1)N1CCCc2ccccc21	-10%	10%	83%	-1%	16%	.	.
Cc1ccccc1NC(=O)CSc1nc2ccc(NC(=O)c3ccccc3)cc2s1	-26%	.	-4%	4%	17%	.	.
Nc1cc2c(cc1Cl)-c1ccc(Cl)cc1C2	0%	.	.	-4%	28%	.	.
O=c1c2ccccc2c(C=Nc2cccc(O)c2)c(O)n1-c1ccc2c(c1)OCO2	13µM*	-2%	40µM*	-22%	?	?	?
CCOC(=O)CN(C(=O)c1snc(C(N)=O)c1N)C(C(=O)NC1CCCCC1)c1ccc(F)cc1 (configuration not stated)	35µM*	-5%	20µM*	79µM*	?	42*	?
Cc1cccc(Nc2nnc(-c3ccc(C)c(S(=O)(=O)N4CCN(C)CC4)c3)c3ccccc23)c1	-8%	.	1%	-11%	53%	.	.
